Screening results (PubChem BioAssay)
ALOX12 inh – ALOX12 (human) lipoxygenase inhibition. purified 12hLO, xylenol orange hydroperoxide absorbance. Potency, µM (titrated, usually from 108 µM), most hits filed as inhibitors. 580,000 compounds, 1.1% hits
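Purified human 12hLO (150 nM final) in 25 mM Hepes, 0.01% Triton X-100, pH 7.0 was preincubated 15 min at room temperature with compound. Then 40 uM arachidonic acid was added, 30 min. Hydroperoxide was read by Fe-XO absorbance ratio 573/405 nm.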
G9a inh – blocks human histone lysine methyltransferase G9a | G9a H3K9 monomethylation, AlphaScreen, 2 h | Potency, µM (top dose mostly 102 µM), hits mostly inhibitors | 350,000 compounds, 8.8% hits | AID 504332; also: nearly all actives have a fitted effect of over 75% in size
Target sequence (Q96KQ7 913-1193 limits assumed): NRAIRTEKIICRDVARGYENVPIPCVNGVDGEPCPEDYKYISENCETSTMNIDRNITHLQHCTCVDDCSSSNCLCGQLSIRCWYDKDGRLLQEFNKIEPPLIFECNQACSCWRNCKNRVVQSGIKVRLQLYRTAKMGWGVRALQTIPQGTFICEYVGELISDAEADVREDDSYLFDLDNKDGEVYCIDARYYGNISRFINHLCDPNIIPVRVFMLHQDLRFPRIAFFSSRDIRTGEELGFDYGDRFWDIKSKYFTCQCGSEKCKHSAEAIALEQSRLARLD
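Quantitative HTS format: methyltransferase activity on a biotin-tagged H3K9 peptide is measured by AlphaScreen, using a rabbit anti-monomethyl-H3K9 antibody with streptavidin donor and anti-IgG acceptor beads. Final levels are 20 nM enzyme, 500 nM peptide, 20 uM SAM; 2 h RT.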
VDR inhibitor – blocks the human vitamin D receptor; P11473; VDR-SRC2-3 peptide fluorescence polarization, 2 h; Potency, µM, usual class: inhibitors; 400,000 compounds, 0.93% hits
Target sequence (P11473 whole entry, looked up): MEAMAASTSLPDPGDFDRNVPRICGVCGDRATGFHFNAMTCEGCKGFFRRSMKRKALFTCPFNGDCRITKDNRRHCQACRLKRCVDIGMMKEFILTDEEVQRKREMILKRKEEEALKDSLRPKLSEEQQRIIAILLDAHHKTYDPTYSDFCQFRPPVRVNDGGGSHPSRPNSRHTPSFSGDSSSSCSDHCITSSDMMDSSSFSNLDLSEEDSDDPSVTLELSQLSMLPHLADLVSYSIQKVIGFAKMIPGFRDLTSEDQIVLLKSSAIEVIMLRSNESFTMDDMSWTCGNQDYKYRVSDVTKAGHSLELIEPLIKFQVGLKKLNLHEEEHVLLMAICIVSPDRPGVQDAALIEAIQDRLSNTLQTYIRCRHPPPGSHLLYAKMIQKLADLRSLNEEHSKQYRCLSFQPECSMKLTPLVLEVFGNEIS
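Measured by FP: displacement of SRC2-3 coactivator peptide from VDR by library compounds, following a two-hour ambient incubation.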
Glioma ERSR ind – inducers of ER stress response in human glioma cells; Potency, µM, actives largely listed as activators; U87-MG GRP78 promoter luciferase reporter, 16 h; 420,000 compounds, 0.02% hits; also: series mostly up to about 76 µM; nearly all actives have a fitted effect of over 35% in size
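Stably transfected U87-MG glioma cells carrying a GRP78-based luciferase sensor; 16 h compound incubation. Luminescence end-point read 10 min after Bright-Glo addition at room temperature.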
Sfp PPTase inh – inhibitors of Bacillus subtilis Sfp phosphopantetheinyl transferase | Biochemical Sfp PPTase activity, qHTS | Potency, µM, hits mostly inhibitors | 310,000 compounds, 3.5% hits;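 also: the enzyme is Sfp with the accession as filed and its product quenches rhodamine fluorescence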
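Sfp 15 nM + cpd, 15 min RT; start w/ rhodamine-CoA 5 uM, BHQ-2-YbbR 12.5 uM (final); 50 mM Hepes pH 7.6, 10 mM MgCl2, 0.01% NP-40, 0.01% BSA; read 525/598 nm at 0 and 30 min.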
Large screens that a line does not name were inactive. This excerpt belongs to a sample that is enriched for hits. Calls follow the shape of the dose curve; as a rule, active = well fitted curve in the direction sought with a large enough effect; inconclusive = small, poorly fitted or top-dose-only effect, or another doubt; inactive = no such curve, though single readings can be large; an effect the other way counts as inactive or inconclusive.

COc1cc(/C=N/O)c(Br)c(Br)c1O	none (no result: G9a inh, VDR inhibitor, Glioma ERSR ind, Sfp PPTase inh)
CCCS(=O)(=O)N1CCN(CCCc2ccccc2)CC1	ALOX12 inh inconclusive, G9a inh 10µM
COC1CN(c2ccc(C)cc2)C12CCN(C(=O)COc1ccc(F)cc1)CC2 (configuration not stated)	none (no result: G9a inh, VDR inhibitor, Glioma ERSR ind, Sfp PPTase inh)
O=[N+]([O-])c1ccccc1CN1CCN(Cc2ccc3ccccc3c2)CC1	ALOX12 inh inconclusive, G9a inh 6.3µM, Sfp PPTase inh inconclusive
O=c1[nH]c(SCc2n[nH]c(=S)n2-c2ccccc2)nc2sc3c(c12)CCC3	ALOX12 inh inconclusive, G9a inh 2µM, Sfp PPTase inh inconclusive
c1csc(CNc2cc(-c3ccoc3)ncn2)c1	ALOX12 inh inconclusive, VDR inhibitor 20µM, Sfp PPTase inh 32µM
N#Cc1c(NC(=O)c2cc3nc(-c4ccc(Br)cc4)cc(C(F)(F)F)n3n2)sc2c1CCCC2	G9a inh 10µM (no result: Sfp PPTase inh)
CCc1cccc(NC(=O)Cn2c(=O)c3c(ncn3C3CCCC3)n(Cc3ccccc3)c2=O)c1	none (no result: G9a inh, VDR inhibitor, Glioma ERSR ind, Sfp PPTase inh)
Cc1cc(C)cc(NC(=O)C(NCC2CCCO2)c2ccccc2)c1 (configuration not stated)	G9a inh 2.8µM
CCc1noc(C)c1C(=O)Nc1nc2ccc(F)cc2s1	G9a inh 15.8µM (no result: Sfp PPTase inh)
COc1ccc(C2C(C(N)=O)=C(C)Nc3nc(-c4cccc(C)c4)nn32)cc1 (configuration not stated)	none (no result: G9a inh, VDR inhibitor, Glioma ERSR ind, Sfp PPTase inh)
Cc1nc2nc(C)c(NS(=O)(=O)c3ccc(F)cc3)c(=O)n2[nH]1	none (no result: Sfp PPTase inh)
Cc1ccc(Oc2ccc(NC(=O)Cn3cnnc3C#N)cc2)cc1	none (no result: G9a inh, VDR inhibitor, Glioma ERSR ind, Sfp PPTase inh)
O=C(O)CC1C(=O)NCCN1CCCc1ccccc1 (configuration not stated)	G9a inh 28µM
COc1cccc(CNS(=O)(=O)c2cc(-c3cc(C)no3)ccc2C(C)C)c1	G9a inh 71µM
CC(C)CCn1nc(C(=O)Nc2ccc(Cl)cc2)c2ccccc2c1=O	none (no result: G9a inh, VDR inhibitor, Glioma ERSR ind, Sfp PPTase inh)
O=C(NCc1ccccc1)C(c1ccc(C(F)(F)F)cc1)n1c(=O)c(-c2ccccc2)nc2ccccc21 (configuration not stated)	none (no result: G9a inh, VDR inhibitor, Glioma ERSR ind, Sfp PPTase inh)
Cc1cc(C)cc(N2CC(c3nc(-c4ccccc4)no3)CC2=O)c1 (configuration not stated)	none (no result: G9a inh, VDR inhibitor, Glioma ERSR ind, Sfp PPTase inh)
COc1cc(CNCc2ccco2)cc(OC)c1O	G9a inh 71µM
CC(C)C(=O)NC(=S)Nc1nnn(C)n1	ALOX12 inh inconclusive, G9a inh 8.9µM
O=c1cc(-c2cc(O)c(O)c(O)c2)oc2cc(O)cc(O)c12	VDR inhibitor inconclusive, Sfp PPTase inh inconclusive (no result: ALOX12 inh, G9a inh)
COc1ccc(OCC(O)CN2CCN(c3ccc(Cl)cc3)CC2)cc1 (configuration not stated)	none
CC(NC(=O)CSc1nc2c(cc1C#N)CCCC2)c1ccccc1 (configuration not stated)	none (no result: G9a inh, VDR inhibitor, Glioma ERSR ind, Sfp PPTase inh)
CC(=O)N1CCN(C(=O)Cn2ccc3cc(Cl)ccc32)CC1	none (no result: G9a inh, VDR inhibitor, Glioma ERSR ind, Sfp PPTase inh)
CN(C)C(CNC(=S)NCCc1ccccc1)c1cccs1 (configuration not stated)	none (no result: G9a inh, VDR inhibitor, Glioma ERSR ind, Sfp PPTase inh)
COC(=O)c1ccc(/C=C/c2ccc3cccc(OC)c3n2)cc1	Sfp PPTase inh 44.7µM
COc1cc(C2c3cc4c(cc3OC(NNC(N)=O)C2C)OCO4)cc(OC)c1OC (configuration not stated)	none (no result: G9a inh, Sfp PPTase inh)
CN1CCN(/C=C2\SC(=S)NC2=O)CC1	none
CC(C)CNC(=O)C1CCCC1	none (no result: G9a inh, VDR inhibitor, Glioma ERSR ind, Sfp PPTase inh)
CCN1CCN(C(=S)NCC(C)C)CC1	ALOX12 inh inconclusive, G9a inh 10µM
CC(C)(C)NC(=O)C(=O)NNC(=O)c1ccccc1Br	G9a inh 22µM
NC(=O)SCC(=O)Nc1ccc(Cl)cc1	VDR inhibitor 28µM, Glioma ERSR ind inconclusive
Cc1cc(C)cc(OCCN2CCOCC2)c1	ALOX12 inh inconclusive, G9a inh 11µM
COc1ccc(C(=O)NC(=S)N2CCCC2)cc1	ALOX12 inh inconclusive (no result: G9a inh)
C#CCNC(=O)C1CN(c2ccccc2)C(=O)N1 (configuration not stated)	none (no result: G9a inh, VDR inhibitor, Glioma ERSR ind, Sfp PPTase inh)
CCN1CCN(C(=S)NCCc2ccccc2)CC1	G9a inh inconclusive
Cc1ccc(-c2cc(C(=O)Nc3c(C)n(C)n(-c4ccccc4)c3=O)no2)cc1C	none (no result: G9a inh, VDR inhibitor, Glioma ERSR ind, Sfp PPTase inh)
Cc1nc(C)c(CC(=O)Nc2nnc(C3CCCCC3)s2)c(=O)[nH]1	none (no result: G9a inh, VDR inhibitor, Glioma ERSR ind, Sfp PPTase inh)
Cc1nonc1C(=O)N1CCCC(Nc2ccc(C(C)C)cc2)C1 (configuration not stated)	G9a inh 35µM
Cc1ccc2c(c1)c1c3n2CCN(CC#N)C3CCC1 (configuration not stated)	none
CC(C)CC(=O)N1CCN(Cc2ccccc2[N+](=O)[O-])CC1	G9a inh 14µM, Sfp PPTase inh 56µM
Cc1ccc(/C=C/C(=O)Nc2cc(=O)n(C)c(=O)n2C)o1	G9a inh 4µM, VDR inhibitor inconclusive
COc1cc(/C=N/N2C(=O)CSC2=S)ccc1O	ALOX12 inh inconclusive
Cn1nccc1NC(=O)c1nccnc1C(=O)O	G9a inh 40µM
CN(C)c1ccc(-c2csc(C(O)(c3ccccc3)C(F)(F)F)n2)cc1 (configuration not stated)	ALOX12 inh 18µM (no result: G9a inh, VDR inhibitor, Sfp PPTase inh)
CN(C)CC(C(=O)c1ccccc1)c1ccccc1 (configuration not stated)	VDR inhibitor 50µM
Cc1nn2c(N)csc2nc1=O	G9a inh 79µM, Sfp PPTase inh 50µM (no result: ALOX12 inh, VDR inhibitor, Glioma ERSR ind)
O=C(O)C1=NN(c2ccccc2)C(=O)C1	ALOX12 inh inconclusive, G9a inh 50µM
COc1cc(C(=O)N2CCCCCCC2)cc(OC)c1OC	none (no result: ALOX12 inh)
Cc1cccc(-c2cc(C(=O)NC3CCCC3)c3ccccc3n2)c1	none (no result: G9a inh, VDR inhibitor, Glioma ERSR ind, Sfp PPTase inh)
CCCCSc1nc(C(=O)O)cc(=O)[nH]1	G9a inh 40µM, Sfp PPTase inh inconclusive
CN(C)C[C@@H]1CN(c2ncccn2)C[C@H]1NC(=O)CCCc1ccccc1	none (no result: G9a inh, VDR inhibitor, Glioma ERSR ind, Sfp PPTase inh)
CCOC(=O)c1oc2cc(O)ccc2c(=O)c1-c1ccc(Br)cc1	none (no result: G9a inh, VDR inhibitor, Glioma ERSR ind, Sfp PPTase inh)
COc1ccc(CCN(C)CCC(=O)Nc2cc(C)ccc2C)cc1OC	none
Cc1ccc(C(=O)N2CCn3c4c(c5cc(C)ccc53)CCCC42)cc1 (configuration not stated)	ALOX12 inh inconclusive, G9a inh 11µM (no result: Sfp PPTase inh)
O=C(Nn1c(O)c(C=C2N=c3ccccc3=N2)sc1=S)c1ccccc1	G9a inh 1.4µM
O=C1NC2(CCN(CC3CCCC3)CC2)Oc2ccccc21	ALOX12 inh 25µM (no result: G9a inh, VDR inhibitor, Glioma ERSR ind, Sfp PPTase inh)
COc1ccc(CN2CCNc3cc(-c4ccccc4)ncc3C2)cc1	none (no result: G9a inh, VDR inhibitor, Glioma ERSR ind, Sfp PPTase inh)
CC(=O)Nc1ccc(S(=O)(=O)NCCSCc2ccco2)cc1	G9a inh inconclusive, Sfp PPTase inh 32µM
